PubChem BioAssay (NCATS)
Several values for one entry are separate records, joined by “and”; a condition that tells them apart may be missing. Identical values can stand only once. Inconclusive results are not listed. Activity calls are given as the source filed them. Calls follow the shape of the dose curve; as a rule, active = well fitted activation curve with a large enough effect in the signal ratio; inconclusive = small, poorly fitted or top-dose-only effect, or a change in a side signal; inactive = flat fitted curve, though single readings scatter; the % refers to the signal ratio.

test: qHTS assay for small molecule activators of the nuclear factor-kappa B (NF-kB) signaling pathway (AID 651749); conditions: NF-kB-bla ME-180 cells, beta-lactamase FRET ratio, 16 h; hits give high values; also: series mostly up to about 77 µM; % of control where 0% means no effect
Source text: National Center for Advancing Translational Sciences [NCATS] NIH Chemical Genomics Center [NCGC] U.S. Environmental Protection Agency [EPA] National Institutes of Environmental Health Sciences [NIEHS] National Toxicology Program [NTP] Assay Overview: Transcription factors and their stimulated target gene expression play pivotal roles across many cellular processes including responses to environmental stimuli. Proper regulation of associated pathways is critical to maintain cell health and function. Constitutive activation of transcription factor pathways has been implicated in tumors as it may block cellular functions such as apoptosis and lead to invasion and metastasis. One important transcription factor that stimulates gene expression in response to cytokines, UV radiation, and other stimuli is nuclear factor-kappa B (NF-kB). To measure activation of the NF-kB pathway, the NF-kB-bla ME-180 cell line stably expressed beta-lactamase reporter gene under the regulation of a NF-kB response element was obtained from Invitrogen. This assay allows measurement of the NF-kB pathway activity induced by compounds in a ME-180 cell line. This system quantitates NF-kB activity using a FRET-based assay system where beta-lactamase expression disrupts FRET, allowing for fluorescent measurement of activity.
Assay Protocol Summary: For toxicology screening, 2,000 cells in 5 uL/well were dispensed into black, clear-bottom 1536-well plates using a Multidrop Combi (Thermo Scientific) dispenser. Following transfer of 23 nL compound or DMSO vehicle by a pin tool, the plates were incubated 16 hr at 37C and 5% CO2.

Row | Structure (SMILES) | activation
1 | C[C@H](CCC(=O)O)[C@H]1CC[C@H]2[C@@H]3[C@H](O)C[C@@H]4C[C@H](O)CC[C@]4(C)[C@H]3C[C@H](O)[C@]12C | -0.745% (inactive)
2 | CC(C)CCC[C@@H](C)[C@H]1CC[C@H]2[C@@H]3CC=C4C[C@@H](O)CC[C@]4(C)[C@H]3CC[C@]12C | 0.0919% (inactive)
3 | CO/N=C(/C(=O)N[C@@H]1C(=O)N2C(C(=O)O)=C(COC(N)=O)CS[C@H]12)c1ccco1 | -0.141% (inactive)
4 | Nc1ccc(N=Nc2ccccc2)c(N)n1 | -0.825% (inactive)
5 | OCC(O)CO | 0.141% (inactive) and 0.577% (inactive)
6 | ClC(Cl)Cl | -1.06% (inactive)
7 | CC(C)(C)CC(C)(C)c1ccc(OCCO)cc1 | 0.716% (inactive)
8 | CC[C@H]1OC(=O)[C@H](C)[C@@H](O[C@H]2C[C@@](C)(OC)[C@@H](O)[C@H](C)O2)[C@H](C)[C@@H](O[C@@H]2O[C@H](C)C[C@H](N(C)C)[C@H]2O)[C@](C)(O)C[C@@H](C)CN(C)[C@H](C)[C@@H](O)[C@]1(C)O | -0.197% (inactive)
9 | C[Si](C)(C)O[Si](C)(C)C | -1.12% (inactive)
10 | OCCOCCOCCO | -1.02% (inactive) and -0.204% (inactive)
11 | C=CC(C)(O)CC/C=C(\C)CCC=C(C)C (stereo not given) | 0.695% (inactive)
12 | C=C1C(CCl)(CCl)C2(Cl)C(Cl)C(Cl)C1(Cl)C2(Cl)Cl (stereo not given) | 0.534% (inactive)
13 | CC1=CCC2CC1C2(C)C (stereo not given) | -0.174% (inactive)
14 | OCl | -0.921% (inactive)
15 | CC(C)[C@@H]1CC[C@@H](C)C[C@H]1O | 0.809% (inactive)
16 | Oc1cccc(O)c1O | 2.45% (inactive)
17 | CCCCCCCCCCCCCCCCCC(=O)OC[C@@H](O)[C@H]1OC[C@H](O)[C@H]1O | -0.074% (inactive)
18 | CC(C)O | -0.863% (inactive)
19 | NCCN | -0.458% (inactive)
20 | CCOC(C)OCC | 0.0884% (inactive)

Row | Structure (SMILES) | activation
21 | C[C@H]1O[C@@H](O[C@H]2[C@@H](O)C[C@H](O[C@H]3[C@@H](O)C[C@H](O[C@H]4CC[C@@]5(C)[C@H](CC[C@@H]6[C@@H]5C[C@@H](O)[C@]5(C)[C@@H](C7=CC(=O)OC7)CC[C@]65O)C4)O[C@@H]3C)O[C@@H]2C)C[C@H](O)[C@@H]1O | -3.56% (inactive) and -2.4% (inactive)
22 | Oc1ccc(/C=C/c2cc(O)cc(O)c2)cc1 | 5.67% (inactive)
23 | Cc1ncc[nH]1 | 0.166% (inactive)
24 | O=P(O)(O)O | -0.144% (inactive)
25 | C=C(C)C1CC=C(C)CC1 (stereo not given) | -0.265% (inactive) and 0.532% (inactive)
26 | CN(CCO)CC(O)Cn1cnc2c1c(=O)n(C)c(=O)n2C (stereo not given) (tested in a mixture with another compound) | 1.88% (inactive)
27 | CO[C@@H]1[C@H](OC(=O)/C=C/C=C/C=C/C=C/C(=O)O)CC[C@]2(CO2)[C@H]1[C@@]1(C)O[C@@H]1CC=C(C)C | -0.892% (inactive)
28 | NCCO/C=C/[C@H](N)C(=O)O | -5.26% (inactive)
29 | COC(=O)c1ccccc1O | -1.33% (inactive) and 1.01% (inactive)
30 | Nc1nccs1 | 0.221% (inactive)
31 | C[C@H](CCC(=O)O)[C@H]1CC[C@H]2[C@@H]3CC[C@@H]4C[C@H](O)CC[C@]4(C)[C@H]3C[C@H](O)[C@]12C | 0.346% (inactive)
32 | c1ccc2ccccc2c1 | 0.258% (inactive) and -0.756% (inactive)
33 | CCCCC(CC)COS(=O)(=O)O (stereo not given) | -1.03% (inactive)
34 | CCCCC | -0.668% (inactive)
35 | O=c1n(CC2CO2)c(=O)n(CC2CO2)c(=O)n1CC1CO1 (stereo not given) | -0.976% (inactive) and -0.874% (inactive)
36 | OCc1ccccc1 | 0.143% (inactive)
37 | CO | -0.694% (inactive)
38 | Nc1ncnc2c1ncn2[C@H]1CC[C@@H](CO)O1 | -1.92% (inactive)
39 | CC1=CC(=O)NS(=O)(=O)O1 | -0.0661% (inactive) and 0.935% (inactive)
40 | OC[C@H]1O[C@@](CO)(O[C@H]2O[C@H](CO)[C@@H](O)[C@H](O)[C@H]2O)[C@@H](O)[C@@H]1O | -1.26% (inactive)
